HP1b chromo inh = HP1-beta chromodomain-methylated histone interaction inhibition; 0.56% of 390,000 active; P83916; AID 540317; Potency, µM (highest dose often 114 µM), actives largely listed as inhibitors; AlphaScreen HP1-beta / biotin-H3K9me3 peptide binding; note: nearly all actives have a fitted effect of over 70% in size
Target sequence (P83916 whole entry, looked up): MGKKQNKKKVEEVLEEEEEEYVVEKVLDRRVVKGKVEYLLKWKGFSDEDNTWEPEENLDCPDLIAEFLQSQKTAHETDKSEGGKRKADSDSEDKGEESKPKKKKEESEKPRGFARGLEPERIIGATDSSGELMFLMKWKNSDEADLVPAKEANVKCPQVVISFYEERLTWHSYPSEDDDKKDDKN
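AlphaScreen: HP1-beta (50 nM) preformed 30 min with biotin-H3(1-18)K9me3 peptide (50 nM) in PBS pH 7.4, 0.01% Tween-20. Compound added for 30 min at RT, then streptavidin donor/nickel chelate acceptor beads (10 ug/mL) for 30 min.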
BAZ2B inh = inhibitors of human BAZ2B bromodomain | Q9UIF8 | AlphaScreen BAZ2B-H3K14Ac peptide displacement | Potency, µM (top dose mostly 114 µM), usual class: inhibitors | 4.4% of 360,000 active | AID 504333; note: nearly all actives have a fitted effect of over 60% in size
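Multi-concentration screen (max 110 uM) measuring displacement of acetylated histone H3 peptide from BAZ2B by AlphaScreen, using 50 nM protein, 50 nM peptide and 10 ug/mL streptavidin donor plus Ni-chelate acceptor beads.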
G9a block = G9a (human) methyltransferase inhibition; Q96KQ7; G9a H3K9 monomethylation, AlphaScreen, 2 h; Potency, µM (series often up to 102 µM), usual class: inhibitors; 8.8% of 350,000 active; AID 504332; note: nearly all actives have a fitted effect of over 75% in size
Target sequence (Q96KQ7 913-1193 limits assumed): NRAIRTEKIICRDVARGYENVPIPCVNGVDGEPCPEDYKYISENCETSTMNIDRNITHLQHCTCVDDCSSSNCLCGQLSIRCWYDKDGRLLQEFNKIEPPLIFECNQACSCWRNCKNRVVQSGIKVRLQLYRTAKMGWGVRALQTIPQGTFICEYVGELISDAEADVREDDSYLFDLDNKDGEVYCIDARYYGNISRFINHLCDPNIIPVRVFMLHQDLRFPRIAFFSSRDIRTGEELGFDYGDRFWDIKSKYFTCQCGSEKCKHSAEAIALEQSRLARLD
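Using a bead-based AlphaScreen, monomethylated H3K9 product from 2 h room-temperature reactions (G9a 20 nM, peptide 500 nM, SAM 20 uM) was detected with 0.5 ug/mL rabbit anti-H3K9me1 antibody.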
Sfp inh = Sfp phosphopantetheinyl transferase inhibition | Q9F4F7 | Biochemical Sfp PPTase activity, qHTS | Potency, µM, hits mostly inhibitors | 3.5% of 310,000 active;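 note: the enzyme is Sfp with the accession as filed and its product quenches rhodamine fluorescence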
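Compounds were incubated with enzyme (final 15 nM) for 15 min at room temperature before substrate addition started the reaction. Fluorescence at 525 nm excitation, 598 nm emission was recorded immediately and after 30 minutes.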
JMJD2A Tudor inh = JMJD2A Tudor domain (human) inhibition. AlphaScreen JMJD2A-Tudor / H3K4me3 peptide binding. 4.4% of 390,000 active. O75164. Potency, µM (titrated, usually from 114 µM), actives largely listed as inhibitors; note: nearly all actives have a fitted effect of over 50% in size
A number is an active result; 0 = inactive; ? = inconclusive; - = not tested or not shown; ! = not active in a repeat; [ ] = dose if it differs, or a comment. A selection: hits, their analogues and other compounds. The true share with any hit is near 12%. Calls come from the whole dose curve; as a rule, active = well fitted curve in the direction sought with a large enough effect; inconclusive = small, poorly fitted or top-dose-only effect, or another doubt; inactive = no such curve, though single readings can be large; an effect the other way counts as inactive or inconclusive.

SMILES	HP1b chromo inh	BAZ2B inh	G9a block	Sfp inh	JMJD2A Tudor inh
O=S(=O)(Nc1ccc(N2CCCCC2)cc1)c1ccc(F)cc1F	0	?	45µM	0	?
Cc1ccc(-n2c(-c3ccc(Cl)cc3Cl)n[nH]c2=S)cc1	0	0	-	0	0
COc1ccc(Nc2nc(-c3c(C)nc4ncccn34)cs2)cc1	0	?	18µM	18µM	?
CN(CC(=O)Nc1ccc(F)c(F)c1F)C(=O)C1=COCCO1	0	0	0	0	0
CC1CC1C(=O)OCC(=O)Nc1cc(S(=O)(=O)N2CCCCC2)ccc1Cl (stereo not drawn)	0	-	-	-	0
Cc1cccc(OCC2=N/C(=C\N(C)C)C(=O)O2)c1	0	0	0	0	0
Cc1cc([N+](=O)[O-])cc([N+](=O)[O-])c1NCC(C)C	39.8µM	12.6µM	15.8µM	0	44.7µM
CCCCOC(=O)CCc1c(C)[nH]c(=O)c(C#N)c1C	0	0	0	0	0[11.4 µM]
COc1ccc(C(=O)N2CC3(CC(c4cccc([N+](=O)[O-])c4)=NO3)C[C@H]2C(=O)NCC(N)=O)cc1 (stereo partly drawn)	0	0	0	0	0
Cc1ccc(N=C(N(C)C)P(=O)(N(C)C)N(C)C)c(C)c1	0	0	0	0	0
Cn1c(=O)oc2cc(S(=O)(=O)N3CCCC(C(=O)NCc4ccc(F)cc4)C3)ccc21 (stereo not drawn)	0	0	0	-	0
COc1ccc(NC(=O)CSc2nnc(C)n2C2CC2)cc1S(=O)(=O)N1CCOCC1	0	0	?	-	0
COc1ccc(NC(=O)Cn2c(=O)n(-c3ccc(C)cc3)c(=O)c3c2cnn3C)cc1	0	0	0	-	0
O=C(O)c1ccccc1NS(=O)(=O)c1ccc(NN=Cc2ccc(F)cc2)c([N+](=O)[O-])c1	?	-	-	-	45µM
O=C1NC(=O)/C(=C/c2ccco2)N1	0	0	0[0.501 µM]	-	0
Cc1cccc(C)c1NC(=S)NCCc1ccc(O)c(O)c1	0	0	25.1µM	50.1µM	0
Cc1cnc(C(=O)Nc2ccc(C)c(S(=O)(=O)N(C)C)c2)cn1	0	0	0	0	50µM
COc1ccc(NS(=O)(=O)c2cc(NC(=O)c3ccccc3)ccc2N2CCOCC2)cc1	0	-	-	-	0
Cc1nc2ccccc2c(=O)n1/N=C/c1c(O)ccc2ccccc12	0	25µM	32µM	0	0
CCc1ccc(NC(=O)CN2C(=O)C(=O)c3ccccc32)cc1	0	0	0	-	0
Cc1cc(OCCCCn2ccnc2)cc(C)c1Cl	0	?	8.9µM	0	?
Cc1cc(C)nc(NS(=O)(=O)c2ccc(NC(=S)NC(=O)c3cccnc3)cc2)n1	0	0	50.1µM	39.8µM	0
Cn1c(=O)cc(OCCCC(=O)NCc2ccco2)c2ccccc21	0	0	0[12.7 µM]	0	0
COc1cc(OC)c(NC(=O)c2cc(S(=O)(=O)N3CCOCC3)cn2C)cc1Cl	0	0	-	0	0
COc1ccc(S(=O)(=O)N2CCC3(CC2)CC(=O)c2ccccc2O3)cc1	0	0	0	-	0
SMILES	HP1b chromo inh	BAZ2B inh	G9a block	Sfp inh	JMJD2A Tudor inh
CN1CCC(OC(=O)Cc2ccc(Cl)cc2)CC1	0	0	0	0	0
Cc1cccc2sc(NC(=O)Cn3cccc3)nc12	0	?	45µM	0	?
O=C(Nc1nc2c(Br)cc(Br)cc2c(=O)s1)c1ccco1	0	0	0	0	0
COc1cc(-c2nnc(NC(=O)CS(=O)(=O)c3ccc(C)cc3)o2)cc(OC)c1OC	0	45µM	0	-	25µM
O=C(CCCN1C(=O)/C(=C\c2ccco2)SC1=S)Nc1ccc2ccccc2c1	0	?	25µM	?	0
Cc1cc(C(=O)OCC(=O)NC(=O)C2CCCCC2)ccc1[N+](=O)[O-]	0	-	-	-	0
CC(C)CN(C(=O)CCc1ccccc1)c1c(N)n(CC(C)C)c(=O)[nH]c1=O	0	0	0	0	0
Cc1ccc(C2=NN(C(=O)CCl)C(c3ccco3)C2)o1 (stereo not drawn)	?	0	40µM	0	0

Bioassay records deposited in PubChem by National Center for Advancing Translational Sciences (NCATS).
